Screen size: about 2,300 compounds; about 1,000 (43%) were called active. How the calls were made is not given here. The set was probably picked from earlier hits. The list shows a part of the results. Entries with a potency or affinity are not part of this list.
experiment: PhoP regulon inhibitor project modified counter assay, GFP fluorescence readout, dose response (AID 1985); details: S. Typhi, 4 h; series mostly up to 150 µM; inhibition: at the top concentration

SMILES | inhibition
COc1cc(C(c2nnnn2C2CCCC2)N2CCN(C)CC2)cc(OC)c1OC (stereo unspecified) | 2.81% (inactive)
O=S1(=O)CC=C(CSc2nc3ccccc3[nH]2)C1 | -9.82% (inactive)
Cc1ccnc(NS(=O)(=O)c2ccc(N=CC3=C(O)CC(C)(C)CC3=O)cc2)n1 | 33.4% (inactive)
Cc1ccc(-n2[nH]c(C)c(C=NCc3ccncc3)c2=O)cc1 | -15.4% (inactive)
CCC(Oc1ccccc1)C(=O)Nc1nnc(S(=O)(=O)N2CCCCC2)s1 (stereo unspecified) | -6.86% (inactive)
CCOc1ccc(C2CC(=O)NC(SCC(=O)OC)=C2C#N)cc1 (stereo unspecified) | 9.67% (inactive)
COc1ccc(-c2cc(C(=O)Nc3ccc(S(=O)(=O)Nc4onc(C)c4C)cc3)c3ccccc3n2)cc1OC | 9.88% (inactive)
CCC(CC)C(=O)NCCc1cc2ccc(C)cc2[nH]c1=O | -11.5% (inactive)
O=Cc1ccc(N2CCCCCC2)cc1 | -1.36% (inactive)
CCOC(=O)C1=C(C)NC(SCC(N)=O)=C(C#N)C1c1ccncc1 (stereo unspecified) | -2.55% (inactive)
COc1ccccc1C(=O)N1CC2(C)CC1CC(C)(C)C2 (stereo unspecified) | -17.9% (inactive)
COc1ccc(Cl)cc1-c1n[nH]c(=S)o1 | 22.8% (inactive)
COc1ccc(-c2nnn(-c3ccc(Cl)cc3Cl)c2N)cc1 | 18.2% (inactive)
Clc1ccc2nc(N3CCCCC3)[nH]c2c1 | 36.1% (inactive)
Clc1ccc(/C=C/c2ncc[nH]2)c(Cl)c1 | -14.2% (inactive)
CN(C)C(CNc1ccc([N+](=O)[O-])cc1C#N)c1ccccc1 (stereo unspecified) | 0.73% (inactive)
COc1ccc(C(=O)C2CCN(CC(=O)Nc3cc(C)cc(C)c3)CC2)cc1 | 5.89% (inactive)
CCN1CCN(Cc2ccc(NC(=O)c3ccc(C)c(NC(=O)C(=O)c4c[nH]c5ccccc45)c3)cc2C(F)(F)F)CC1 | 22.5% (inactive)
O=C(CSC1=NCCS1)Nc1nc2c(s1)CCCC2 | -5.66% (inactive)
COc1ccc(CC(=O)Nc2ncc([N+](=O)[O-])s2)cc1OC | 37.9% (inactive)
Cc1ccc(CNC(=O)CCC(=O)Nc2nnc(C)s2)cc1 | 6.87% (inactive)
O=C(c1cc2c(s1)-c1ccccc1S(=O)(=O)C2)N1CCN(Cc2ccccc2)CC1 | 4.65% (inactive)
COc1cccc(OC)c1C(=O)Nc1ccc(N2CCN(S(C)(=O)=O)CC2)cc1 | 8.9% (inactive)
COCc1ccc(C(=O)Nc2ccc(C(=O)O)cc2)o1 | 28.9% (inactive)
COC(=O)C1=C(C)N(C2CCCC2)C(=O)C1(NC(C)=O)C(F)(F)F (stereo unspecified) | -18.9% (inactive)
NC(=O)c1cc(C(=O)c2cccc(Cl)c2Cl)c[nH]1 | 24.7% (inactive)

SMILES | inhibition
Cc1cnc(C(=O)Nc2nnc(C)s2)cn1 | 14.5% (inactive)
O=C1C=C(Nc2ccccc2O)c2ccccc2C1=O | 31.8% (inactive)
CCCCCCOc1ccc(N2C(=O)CC(SC(=NCC)NCC)C2=O)cc1 (stereo unspecified) | 2.18% (inactive)
CCCCOc1ccc(CN2CCC(O)CC2)cc1 | 17.8% (inactive)
O=C1NC(=S)S/C1=C1\Sc2ccccc2N1CCCS(=O)(=O)O | 2.35% (inactive)
CN(C)CCCN1c2ccccc2Sc2ccc(C(F)(F)F)cc21 | 30.6% (inactive)
O=C(Cc1ccc(F)cc1)NC1CCCC1 | 12.7% (inactive)
Cc1ccc(C)c(NC(=O)c2ccccc2O)c1 | -7.11% (inactive)
Cn1ncc(N=Cc2ccccc2O)c1C(=O)N1CCOCC1 | -12.2% (inactive)
O=C(NC1CCCCC1)c1ccc(S(=O)(=O)NCc2cccnc2)cc1 | -17.7% (inactive)
Cc1ccc(C)c(OCc2ccc(C(=O)NN)o2)c1 | 27.3% (inactive)
Cc1nc(-c2ccc(C(=O)N3CCOCC3)cc2)cs1 | 10.6% (inactive)
C[C@]1(OC(=O)/C=C/c2ccccc2)C[C@@H](O)[C@]2(O)C=CO[C@@H](O[C@@H]3O[C@H](CO)[C@@H](O)[C@H](O)[C@H]3O)[C@@H]21 | 5.08% (inactive)
C1=Nc2ccccc2CN1c1ccccc1 | 7.62% (inactive)
COc1ccc(C(C(=O)Nc2ccc(C(C)C)cc2)N(Cc2ccco2)C(=O)CC2NC(=O)NC2=O)cc1 (stereo unspecified) | -6.35% (inactive)
Cc1ncc([N+](=O)[O-])n1CC(=O)NC1CCCC1 | 1.84% (inactive)
CC(=O)NS(=O)(=O)c1ccc(Nc2ccc([N+](=O)[O-])c3nonc23)cc1 | 34.2% (inactive)
O=C1CC(=O)CC(c2ccco2)C1 | 28.2% (inactive)
CC1=C([N+](=O)[O-])C(c2ccccc2)C2=C(N1)c1ccccc1C2=O (stereo unspecified) | 24.3% (inactive)
COc1ccccc1C(=O)Nc1nnc(-c2ccc(F)cc2)o1 | 26.4% (inactive)
N#CC1=C2N=C(N)c3ccccc3N2C2=C(C(=O)CCC2)C1c1cccc(Cl)c1 (stereo unspecified) | 5.41% (inactive)
O=C1c2ccccc2NC(c2cccc([N+](=O)[O-])c2)N1CCc1ccccc1 (stereo unspecified) | 9.59% (inactive)
CCS(=O)(=O)N1CCN(C(=O)c2ccco2)CC1 | -24.8% (inactive)
COc1cc(S(=O)(=O)N2CCN(C(=O)c3ccco3)CC2)c(OC)cc1C | -10.2% (inactive)
COc1ccccc1NC(=O)Cn1nc(-c2ccncc2)nc1SCC(=O)NC1CCCC1 | -1.02% (inactive)
O=C(CCNS(=O)(=O)c1cccc2nonc12)N1CCN(c2cccc(Cl)c2)CC1 | 7.36% (inactive)

SMILES | inhibition
CC1CC(C)CN(S(=O)(=O)c2cccc3cccnc23)C1 (stereo unspecified) | -4.37% (inactive)
C=CCN(c1ccccc1)S(=O)(=O)c1cccc2cccnc12 | -2.13% (inactive)
CCN(CC)C(=O)C(=O)c1cn(CC(=O)N2CCc3ccccc3C2)c2ccccc12 | 21.2% (inactive)
CC(=O)Oc1ccc(C(=O)Nc2ccc3c(c2)C(=O)N(CCC(=O)O)C3=O)cc1 | 13.5% (inactive)
Brc1ccc2c(c1)CN1CCCC1=N2 | 37.3% (inactive)
c1ccc(CNc2nc(-c3ccccn3)nc3ccccc23)cc1 | 0.55% (inactive)
Cc1n[nH]c(=O)nc1NCCc1ccccc1 | -1% (inactive)
CCOC(=O)COc1cccc2c(=O)n(CC(=O)N3CCCCC3)ccc12 | -13.4% (inactive)
CC(=O)CC1OC(=O)C(Br)=C1NCc1ccccc1 (stereo unspecified) | 3.89% (inactive)
COC(=O)CNc1n[nH]c(=S)[nH]c1=O | 25.4% (inactive)
O=C(C[n+]1cc(Br)cc2ccccc21)c1ccc(F)cc1 | 21.7% (inactive)
COc1ccc(C(=O)C[n+]2cc(Br)cc3ccccc32)cc1[N+](=O)[O-] | 4.84% (inactive)
CCOCCCNC(=O)CN1CCN(Cc2ccccc2C)C1=O | -10.6% (inactive)
COC(=O)c1c(-c2cccc(C)c2)csc1N | 7.62% (inactive)
COC(=O)c1cc2ccsc2n1CC(=O)N(C)c1ccccc1 | 22.5% (inactive)
CC(C)(C)CC(=O)Nc1nnc(SCC(=O)N2CCCCC2)s1 | 19.3% (inactive)
Cc1nc(C)c(-c2ccc(SCc3ccccc3C)nn2)s1 | 1.29% (inactive)
COc1ccc(-c2nnc(SC(C)C(=O)Nc3nccs3)n2Cc2ccccc2)cc1OC (stereo unspecified) | -11.8% (inactive)
CC1=C(C#N)CCC(=O)N1Cc1c(C)cc(C)cc1C | 16.8% (inactive)
COc1ccc(Cl)cc1NC(=O)c1cc(-c2ccccc2)on1 | -9.57% (inactive)
CC(Oc1ccc(Br)cc1)c1nc2c3ccccc3nc(=S)n2[nH]1 (stereo unspecified) | 36.7% (inactive)
COc1ccc(NC(=O)Cn2cnc3c(cnn3C(C)(C)C)c2=O)cc1OC | -7.57% (inactive)
COc1ccc(-n2nnc3c(SCC(=O)N4CCCc5ccccc54)ncnc32)cc1 | -1.62% (inactive)
Cc1ccn2cc(C(=O)Nc3nnc(C)s3)nc2c1 | 8.12% (inactive)
Cc1cc(C(=O)OCC(=O)Nc2cccc(S(=O)(=O)N3CCOCC3)c2)c(C)o1 | -14.2% (inactive)
C#CCOCCOCCOCCNc1nc(N2CCN(C(=O)[C@H](CCCCN)n3cc([C@@H](N)CO)nn3)CC2)nc(N2CCN(C(=O)[C@H](Cc3cc4ccccc4[nH]3)n3cc([C@@H](N)Cc4ccc(O)cc4)nn3)CC2)n1 | 6.35% (inactive)

SMILES | inhibition
C#CCOCCOCCOCCNc1nc(N2CCN(C(=O)C(Cc3cc4ccccc4[nH]3)n3cc(C(N)C(C)CC)nn3)CC2)nc(N2CCN(C(=O)C(Cc3cc4ccccc4[nH]3)n3cc(C(N)C(C)CC)nn3)CC2)n1 (stereo unspecified) | 4.82% (inactive)
Nc1ccc(C(O)(C(F)(F)F)C(F)(F)F)cc1 | -17.8% (inactive)
C#CCOCCOCCOCCNc1nc(N2CCN(C(=O)[C@H]([C@@H](C)CC)n3cc([C@@H](N)CO)nn3)CC2)nc(N2CCN(C(=O)[C@H](Cc3cc4ccccc4[nH]3)n3cc([C@@H](N)Cc4ccc(O)cc4)nn3)CC2)n1 | 14.7% (inactive)
C#CCOCCOCCOCCNc1nc(N2CCN(C(=O)[C@H](Cc3ccc(O)cc3)n3cc([C@@H](N)C(C)CC)nn3)CC2)nc(N2CCN(C(=O)[C@H](Cc3cc4ccccc4[nH]3)n3cc([C@@H](N)Cc4ccc(O)cc4)nn3)CC2)n1 (stereo partly specified) | -18.6% (inactive)
C#CCOCCOCCOCCNc1nc(N2CCN(C(=O)C(Cc3ccc(O)cc3)n3cc(C(N)CC(C)C)nn3)CC2)nc(N2CCN(C(=O)C(Cc3cc4ccccc4[nH]3)n3cc(C(N)Cc4ccc(O)cc4)nn3)CC2)n1 (stereo unspecified) | -16.3% (inactive)
O=C(O)c1[nH]c2ccc(Br)cc2c1CCN1C(=O)c2cccc([N+](=O)[O-])c2C1=O | 28.4% (inactive)
Cc1ccc(CCNC(=O)c2cc(S(=O)(=O)N3CCCCC3)c[nH]2)cc1 | -3.72% (inactive)
CN1CCN(c2ccc(NC(=O)CSc3ccccc3)cc2F)CC1 | -5.04% (inactive)
Cn1cnnc1SCC(=O)Nc1ccc2nc(SCc3ccccc3)sc2c1 | 18.3% (inactive)
CCOC(=O)c1ccc(NC(=O)CSc2nc(N3CCOCC3)nc(N3CCOCC3)n2)cc1 | -12.2% (inactive)
CCOc1ccccc1NC(=O)CSc1nc(N)c(C#N)cc1C#N | -8.74% (inactive)
O=C(Nc1ccc2c(c1)OCCO2)C1CCCN1C(=O)Nc1ccc(F)cc1 (stereo unspecified) | -20.6% (inactive)
C/C=C/c1ccc(OCc2cc(=O)n3cc(C)ccc3n2)c(OC)c1 | 4.23% (inactive)
CCN(CCCNC(=O)c1cn(CC)c2ccc(S(=O)(=O)N(C)C)cc2c1=O)c1cccc(C)c1 | -6.32% (inactive)
Cc1ccc(CCN2C(=O)CCC2(C)C(=O)NC2CCCC2)cc1 (stereo unspecified) | -30.8% (inactive)
O=C(NCc1ccccc1)N[C@@H](Cc1c[nH]c2ccccc12)C(=O)O | -11.1% (inactive)
Cc1c(-n2cc(C(=O)c3ccccc3O)cc(C#N)c2=O)c(=O)n(-c2ccccc2)n1C | -2.88% (inactive)
Cc1c(NC(=O)OCc2ccccc2)c(=O)n(-c2ccccc2)n1C | 11.8% (inactive)
Cc1ccc(NC(=O)c2sccc2C)cc1[N+](=O)[O-] | 18.1% (inactive)
COc1ccc(NC(=O)CC2Sc3ncnn3C2=O)cc1 (stereo unspecified) | 34.3% (inactive)
N=c1sc2c(n1Cc1ccccc1)CCCC2 | 32% (inactive)
Cc1cc(NC(=O)/C=C/C(=O)N(c2ccccc2C)C(C(=O)NC2CCCC2)c2ccc(F)cc2)no1 (stereo unspecified) | -12.8% (inactive)
C[C@@H](NC(=O)[C@@H]1Cc2ccccc2CN1)C(=O)NCC1CCCO1 (stereo partly specified) | -20.9% (inactive)

— PubChem BioAssay AID1985 (Southern Research Specialized Biocontainment Screening …, 2009)
